# Test results: PubChem BioAssay AID493084 (National Center for Advancing Translational Sciences (NCATS), 2011)
# Hit rate of the full screen: of about 360,000 compounds, about 650 (0.18%) were called active. This is one part of a sample in which actives are shown more often than they occur. Unmarked numbers belong to inactive results. Cut-off read from the data, not from the text of the source: active = activation above about 30%; inactive = the rest.
# Molecular target: Thyrotropin-releasing hormone receptor (Homo sapiens) (UniProt P34981)
# Sequence (P34981 whole entry, looked up): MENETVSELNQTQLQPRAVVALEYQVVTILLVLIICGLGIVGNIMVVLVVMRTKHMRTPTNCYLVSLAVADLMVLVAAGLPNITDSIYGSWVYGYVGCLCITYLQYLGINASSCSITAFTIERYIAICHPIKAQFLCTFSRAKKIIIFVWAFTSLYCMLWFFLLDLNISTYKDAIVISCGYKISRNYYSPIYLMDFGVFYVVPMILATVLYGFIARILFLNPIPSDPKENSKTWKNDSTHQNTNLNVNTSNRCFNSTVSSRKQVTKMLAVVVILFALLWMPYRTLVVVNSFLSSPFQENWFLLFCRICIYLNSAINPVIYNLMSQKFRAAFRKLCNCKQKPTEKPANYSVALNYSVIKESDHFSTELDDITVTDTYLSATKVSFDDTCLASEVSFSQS
# Experiment: qHTS for Small Molecule Agonists and Allosteric Enhancers of Human TRH Receptor: Primary Screen for Agonists. Note: 0% is about no effect.
# Details: TRHR cells, calcium flux fluo-8, FDSS agonist mode; at 2 µM; active compounds read high
# Source text: NIH Chemical Genomics Center [NCGC] NIH Molecular Libraries Probe Centers Network [MLPCN] MLPCN Grant: MH089816-01 Assay Submitter (PI): Marvin Gershengorn This project aims to identify small drug-like molecules that activate (agonists) the thyrotropin releasing hormone (TRH) receptor (TRHR) or enhance its TRH-stimulated activity (allosteric enhancers). TRHR, a drug-accessible cell surface receptor expressed in specific brain regions, and its ligand TRH have been implicated in several central nervous system disorders, including depression and anxiety. Small molecule TRHR agonists or allosteric enhancers that are metabolically stable and able to cross the blood-brain barrier might serve as probes to elucidate the roles of brain TRH receptors in animal models, and might be valuable as lead compounds for the development of drugs to treat patients with central nervous system disorders. Upon TRHR-Gq activation in TRHR cells, intracellular calcium is released from stores in the endoplasmic reticulum. […] This primary screen measures compound-induced activation of calcium release.
# For the HTS assay freshly prepared cells are plated at a density of 2000/well in 3 ul of complete DMEM medium containing 10% serum in 1536-well plates and cultured over night at 37 C in a humidified incubator with 5% CO2. The next day, 2 ul of a no wash calcium dye (ABD Bioquest) was added to the cells and plates were incubated at room temperature for 1 hour. For the assay, assay plates were loaded into the FDSS kinetic plate reader. A 10 cycle (1 second/cycle) baseline measurement is taken and then the FDSS online 1536 pintool delivers 23 nl of compound library (as well as TRH controls) to the plate. The plate is measured for kinetically at 1 cycle/sec for 180 seconds and is considered to be the agonist portion of the assay (eg, compounds which activate a positive calcium response during this portion are flagged as potential agonists). Following the 180 second read, 1 ul of either an EC20 (positive modulation assay) is delivered by an onboard pipette head. Measurements are taken kinetically for an additional 180 seconds. TRHR FDSS Screening Protocol 1. Reagent, 3 uL 2000 cells/well 1536 TC treated Black plate in media containing 10% FCS 2. Time, 18 hours, 33.5C 5% CO2 (cells grown at 37C) 3. Reagent, 2 uL ABD fluo-8 Ca dye 4. Time, 30 min-1.5hrs hours, Room temp (6 plates/batch) 5. Detector, EX 480/EM 530C, FDSS 10 cycles baseline (1sec/cycle) 6. Compound, 23 nL of stock solution from library 7. Detector, EX 480/EM 530C, FDSS […] (1sec/cycle) Agonist mode 8. Compound, 1 ul EC20 of TRH made up in HEPES HBSS, 10 nM final 9. Detector, EX 480/EM 530C, FDSS 100 cycles (1sec/cycle) Potentiator mode
row,Compound,activation
1,Cc1ccc2cccc(NC(=O)C(C)Oc3ccc(C)c(C)c3)c2n1 (configuration not stated),0.214%
2,O=C(C1=C(O)C(=O)N(c2ncccn2)C1c1cccs1)c1ccco1 (configuration not stated),1.88%
3,COC(=O)C1=C(C)NC2=C(C(=O)c3ccccc32)C1c1ccc(-c2ccc(C(=O)O)cc2)o1 (configuration not stated),46.3% (active)
4,CCOc1cccc(CC(=O)N2CCc3c([nH]c4ccccc34)C2c2ccc(OC)cc2)c1OCC (configuration not stated),0.0175%
5,COc1cc2ccccc2cc1C(=O)Nc1cccc(-c2nc3ccccc3o2)c1,0.963%
6,COc1ccc(CCNC(=O)CCCCn2c(=O)c3ccccc3n(Cc3ccccc3)c2=O)cc1OC,-0.65%
7,CCCC12CN3CC(CCC)(CN(C1)C3c1c[nH]c3ccc(OC)cc13)C2=O (configuration not stated),2.39%
8,CCCNC(=O)c1ccc2c(c1)ncn2-c1ccc(C)cc1C,-0.34%
9,Cc1ccc(C(=O)NC2CCN(C#N)CC2)cc1,0.438%
10,CCOc1cc(/C=C(/C#N)c2ccc(Cl)cc2)cc(Cl)c1OCC(=O)O,-0.184%
11,CCOC(=O)C1CCN(c2nc3c(S(=O)(=O)c4ccc(CC)cc4)nnn3c3ccc(Cl)cc23)CC1,0.759%
12,CC(NC(=O)CCc1cn(Cc2ccccc2Cl)c2ccccc12)c1ccccc1 (configuration not stated),0.58%
13,COc1ccc(-c2nc(Cn3c(=O)cc(C)c4c(C)nn(-c5ccccc5)c43)c(C)o2)cc1OC,-0.897%
14,CCOC(=O)c1c(S(=O)(=O)N2CCCC(C(=O)NCc3ccc(F)cc3)C2)c(C)n(CC)c1C (configuration not stated),-0.483%
15,COc1ccccc1CNC(=O)NCc1noc2ccc(C)cc12,-0.0554%
16,Cc1noc(/C=C/N(C)C)c1S(=O)(=O)N1CCCC(C(=O)Nc2cccc(F)c2)C1 (configuration not stated),-0.115%
17,COc1ccccc1OCC(=O)Nc1nnc2n1CCS2,0.414%
18,CN1CCOc2cc(S(=O)(=O)N3CCN(S(=O)(=O)c4c(F)cccc4F)CC3)cnc21,-0.448%
19,O=C(Nc1ccc(OC(F)(F)F)cc1)c1cc2c(=O)n3ccccc3nc2s1,0.583%
20,O=C(CCS(=O)(=O)c1cc(Br)cc2c1N(C(=O)C1CC1)CC2)Nc1ccc(C(F)(F)F)cc1,-0.155%
21,CCOc1ccc(/C=C(\C#N)c2nc3ccccc3c(=O)[nH]2)cc1OC,2.27%
22,COc1ccc(CNC(=O)c2cc3c(-c4ccccc4F)nn(C)c3s2)c(OC)c1,-0.894%
23,CC1CCCN(c2cc3c(cc2F)c(=O)c(S(=O)(=O)c2cccc(Cl)c2)cn3Cc2ccccc2)C1 (configuration not stated),0.542%

row,Compound,activation
1,CCN1/C(=C\c2ccc3ccccc3[n+]2CC)Sc2cc(C)ccc21,34.6% (active)
2,O=C(CC(NCc1cccnc1)C(=O)O)Nc1ccc(O)cc1 (configuration not stated),0.363%
3,Cc1cccc(N2CCN(c3c(CN4CCCC4)c(=O)oc4ccccc34)CC2)c1C,0.139%
4,O=C(O)c1ccc(CSc2nc3cccnc3n2Cc2cccc(F)c2)cc1,-0.0878%
5,COc1cccc(C(=O)c2sc3nc(-c4ccccc4)cc(C(F)(F)F)c3c2N)c1,106% (active)
6,CC(C)CNc1ncnc2c1nnn2C,-0.593%
7,CCN(CC)c1ccc2cc(C(N)=O)/c(=N\NC(=O)c3ccncc3)oc2c1,81.7% (active)
8,CCCNC(=O)C(CC)n1nc(CC)n2c(cc3oc(C)cc32)c1=O (configuration not stated),0.892%
9,COc1ccc(CCNC(=O)Cn2c(=O)n(-c3ccccc3)c(=O)c3c(C)c(C)sc32)cc1OC,-1.42%
10,Cc1cccc(C(=O)NCc2nnc(SC(C)C(=O)Nc3nnc(C)s3)n2C)c1 (configuration not stated),-0.0214%
11,COc1ccc(NC(=O)CSc2nc3ccccc3n2CC(=O)N2CCCCC2C)cc1 (configuration not stated),-0.312%
12,Cc1ccc(C2c3[nH]c4ccccc4c3CCN2C(=O)c2cccc(C)c2)cc1 (configuration not stated),0.132%
13,COc1cccc(NC(=O)Nc2ccc3c(c2)N(C)C(=O)c2ccccc2S3)c1,-0.213%
14,CN(c1ccccc1)c1ccc(/C=c2\s/c(=C(/C#N)C(=O)C(C)(C)C)n(Cc3ccco3)c2=O)cc1,40.8% (active)
15,Cc1ccc(CNC(=O)c2cccc3c2C(=O)c2ccc(N4CCC(C)CC4)cc2S3(=O)=O)cc1,86.3% (active)
16,O=C(CSc1nc(C2CC2)nc2ccccc12)Nc1ccc2c(c1)OCCO2,-1.49%
17,Cc1cccc(-n2ncc(C(=O)N3CCN(c4ccc(Cl)cc4)CC3)c2C2CCN(C(=O)OC(C)(C)C)CC2)c1,3.67%
18,COCCn1c(CCC(=O)Nc2cc(C)ccc2C)nc2cccnc21,-1.95%
19,O=C1CCN(Cc2ccc([N+](=O)[O-])cc2)CCN1[C@H](CO)Cc1ccccc1,1.11%
20,CN(Cc1ccccc1)C(=O)c1cn(C)c2ccc(S(=O)(=O)N3CCCCC3)cc2c1=O,0.115%
21,COc1ccc(CCNC(=O)Cn2c(=O)cc(C(F)(F)F)c3c(C)nn(C)c32)c(OC)c1,-0.214%
22,Nc1ccc2nc3c(=O)[nH]c(=S)[nH]c3nc2c1,35.9% (active)
23,COc1cc(C(=S)NCc2ccccc2)cc(Br)c1O,-0.891%

row,Compound,activation
1,COC1=C/C(=C/c2c(N)n3nc(CC(=O)N4CCOCC4)sc3nc2=O)C=CC1=O,15.5%
2,CCc1ccccc1NC(=O)c1sc2nc3c(cc2c1N)CN(Cc1ccccc1)CC3,0.215%
3,C/C(=C/c1ccccc1)C(=O)N1CCN(c2ccccc2)CC1,-0.0779%
4,Cc1ccc(C2C3=C(Nc4[nH]n(-c5ccccc5)c(=O)c42)c2ccccc2C3=O)cc1 (configuration not stated),-0.291%
5,COc1cccc(N2CCN(C(=O)CCCCCn3c(=O)[nH]c4ccccc4c3=O)CC2)c1,-0.437%
6,CCOC(=O)c1c(C)oc2nc(C)nc(N3CCN(c4ccc(OC)cc4)CC3)c12,-1%
7,O=C1NC(=O)C2C1C(c1ccc([N+](=O)[O-])cc1)=NN2Cc1ccccc1 (configuration not stated),34% (active)
8,CCOC(=O)c1cccc(NC(=O)c2cc(CN3CCCC3)on2)c1,0.429%
9,Cn1c(=O)c2c(nc(SCC(=O)Nc3ccc(F)cc3)n2Cc2ccccc2)n(C)c1=O,-1.27%
10,N#Cc1nc(/C=C/c2ccc(F)cc2)oc1NC1CCCCC1,0.903%
11,Cc1nc2ccn(Cc3cccnc3)c(=O)c2cc1C(=O)N1CCN(c2ccccc2F)CC1,-0.337%
12,Cc1ccc(C)c(Cn2c(=O)n(CCC(=O)NCc3ccc4c(c3)OCO4)c(=O)c3sccc32)c1,-0.659%
13,COc1ccc(C(=O)Nc2nonc2-c2ccc(OC)c(OC)c2)cc1Cl,-1.06%
14,C/C(=N\NC(N)=S)c1ccncc1,0.334%
15,CN(C)c1ccc(/C=C2\NC(=S)N(Cc3ccccc3)C2=O)cc1,94.7% (active)
16,COc1cccc(N2CCN(S(=O)(=O)c3ccc4c(c3)CCCN4C(C)=O)CC2)c1,-0.749%
17,Cc1ccccc1CNC(=O)C1CCCN(S(=O)(=O)N(C)c2ccc(F)cc2)C1 (configuration not stated),-0.334%
18,Cc1c(NC(=O)C(C)(C)C)cccc1-c1nc2ccccc2s1,1.53%
19,O=S(=O)(c1ccc(Br)cc1)c1nnn2c1nc(N1CCOCC1)c1sccc12,-0.0076%
20,COc1cccc2c1cc1c(=O)n(CC(=O)N3CCN(c4ccccc4)CC3)nc(C)n12,0.0688%
21,Cc1cc2nc3c(=O)n(Cc4ccccc4)c(=O)[nH]c3nc2cc1N,134% (active)
22,COc1cc(/C=C(\C#N)c2nc3ccccc3[nH]2)ccc1O,33.3% (active)
23,Cc1ccc(Cl)cc1N1CCN(C(=O)c2cn(C)c3ccc(S(=O)(=O)N(C)C4CCCCC4)cc3c2=O)CC1,-1.19%

row,Compound,activation
1,COc1cccc(C(=O)NC(=O)Nc2nc(C)cc(C(F)(F)F)n2)c1,1.04%
2,CCOC(=O)CNC(=O)c1cc2c(=O)n3cccc(C)c3nc2s1,-0.701%
3,Cc1c(C)n(Cc2ccc(Cl)cc2)c2ccc(C(=O)NCCc3ccc(S(N)(=O)=O)cc3)cc12,0.277%
4,N#Cc1nc(Nc2cccc(Cl)c2)nc(NC2CCCC2)n1,-2.51%
5,Cc1ccc(S(=O)(=O)c2cn(Cc3ccccc3)c3cc(N4CCCC4)c(F)cc3c2=O)c(C)c1,0.661%
6,CCOC(=O)C1CCCN(S(=O)(=O)c2cc(-c3cc(C)no3)ccc2OC)C1 (configuration not stated),-0.0318%
7,Cc1cccc(NC(=O)N2CCC(CN3CCc4ccccc4C3)CC2)c1C,-0.238%
8,COc1ccc(C2C(=O)N(C3CCCCC3)CC(=O)N2Cc2ccccc2Cl)cc1OC (configuration not stated),-1.14%
9,CC(=O)c1ccc(NC(=O)CSc2nc(-c3ccccc3F)nc3c2c(=O)n(C)c(=O)n3C)cc1,0.407%
10,Cc1ccc(S(=O)(=O)N2CCc3cc(C(=O)Nc4ccc(Cl)cc4C)ccc32)cc1,0.483%
11,Cc1ccc(CNC(=O)CCNS(=O)(=O)c2ccc3c(c2)oc(=O)n3C)cc1,-0.309%
12,O=C(CCCCCn1c(=O)[nH]c2ccccc2c1=O)NCCc1c[nH]c2ccccc12,-0.335%
13,CCOC(=O)C1CCN(C(c2ccc(F)cc2)c2sc3nc(-c4ccco4)nn3c2O)CC1 (configuration not stated),0.0847%
14,CCOc1cc(C2C(C(=O)OC)=C(C)NC3=C2C(=O)c2ccccc23)ccc1O (configuration not stated),0.256%
15,Cc1cccc(CC(=O)N2CC(=O)Nc3ccc(F)cc3C2c2ccccc2)c1 (configuration not stated),-0.138%
16,C=CCC1=C/C(=C\c2c(N)n3nc(CC(=O)N4CCOCC4)sc3nc2=O)C=C(OC)C1=O,162% (active)
17,Cc1ccc(-n2nc(C)c3c(C)cc(=O)n(CC(=O)Nc4ccc(C(C)C)cc4)c32)cc1,-0.803%
18,CCOc1ccccc1NC(=O)Cn1c(=O)n(Cc2ccco2)c(=O)c2sc3ccccc3c21,-0.0246%
19,Cc1c(Cl)cccc1NC(=O)N1CCN(C(=O)c2nsc3ccccc23)CC1,-1.09%
20,CCCCN1C(=O)c2[nH]nc(-c3ccccc3O)c2C1c1cccc(OCc2ccccc2)c1 (configuration not stated),0.132%
21,CCC(=O)Nc1ccc(C)cc1-c1nc2ccccc2n(Cc2ccccc2)c1=O,0.131%
22,CC1(C(=O)NCCc2c[nH]c3ccccc23)C=CC2(CCCCC2)N1C(=O)c1ccccc1 (configuration not stated),0.212%
23,N#CN1CCC(NS(=O)(=O)c2cccc(F)c2)C1 (configuration not stated),0.751%
